The text below walks through data of PubChem BioAssay (Tox21).

Records with an inconclusive call do not appear. Unmarked numbers belong to inactive results. Active and inactive are the calls of the source. The call rests on the fitted dose curve; in most records, active means well fitted curve in the direction sought with a large enough effect in the repeat runs; inconclusive means weak or mixed curves; inactive means no such curve, though single readings can be large; an effect the other way counts as inactive or inconclusive.
On the % scale 0 is the no-effect control and ±100 the full control effect; potency means the concentration at half of the fitted maximal effect.

A short description of one assay: qHTS RealTime-Glo MT Cell Viability Assay in HepG2 cells - 32 hour (AID 1224877). Further: nearly all actives have a fitted effect of over 55% in size. Conditions: RealTime-Glo luminescence; series mostly up to 76.8 µM; activity change, negative = cytotoxic: at the top concentration. The method, boiled down: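 HepG2 suspension premixed with RealTime-Glo reagents is plated at 600 cells per well and left 5 h at 37 C/5% CO2. Compounds in DMSO then go in, and bioluminescence reflecting viable cell number is recorded over 40 h.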
As for `CN(Cc1ccc(C(C)(C)C)cc1)Cc1cccc2ccccc12`, the “activity change, negative = cytotoxic” value was -8.52% [at 35.3 µM]. As to `COc1ccc(-c2nc3ccc(C4=NNC(=O)CC4C)cc3[nH]2)cc1` (stereo not drawn), the “activity change, negative = cytotoxic” value is -12.8% [at 35.3 µM]. On the same count and under the same terms, in the case of `CCCCC(=O)OCC(=O)[C@H]1[C@H](C)C[C@H]2[C@@H]3C[C@H](F)C4=CC(=O)C=C[C@]4(C)[C@@]3(F)[C@@H](O)C[C@@]21C` it was -4.9% [at 35.3 µM]. Consider `Clc1ccc2c(c1)CCc1cccnc1C2=C1CCNCC1`, for which the Potency was 26.8 µM (active). For the molecule `CCn1cc(C(=O)O)c(=O)c2cnc(N3CCNCC3)nc21`, the “activity change, negative = cytotoxic” value is 0.262% [at 35.3 µM]. Same read-out and setting: in the case of `COc1cc(C(=O)OCCCN2CCCN(CCCOC(=O)c3cc(OC)c(OC)c(OC)c3)CC2)cc(OC)c1OC` it was -10.1% [at 35.3 µM].

As to `NS(=O)(=O)c1ccc(N2CCCCS2(=O)=O)cc1`, the “activity change, negative = cytotoxic” value is 0.554% [at 35.3 µM]. Still for that read-out and setting: the same measure for `CCCCCCCC/C=C\CCCCCCCC(=O)OCC`: -3.26%. With `Nc1cc(C(=O)O)c(O)c(S(=O)(=O)O)c1`, the “activity change, negative = cytotoxic” value is -1.35%. Consider `C/C=C/C(=O)CC`, for which the activity change, negative = cytotoxic was 0.591% [at 15.8 µM].

As to `ClCCOCCOCCCl`, the “activity change, negative = cytotoxic” value was 0.886%.

For the molecule `CCN(CC)CCNC(=O)c1cc(Br)c(N)cc1OC`, the “activity change, negative = cytotoxic” value was -0.707% [at 35.3 µM].

On to `O=C(O)C(S)C(S)C(=O)O` (stereo not drawn), for which the “activity change, negative = cytotoxic” value is 1.01% [at 35.3 µM]. Turning to `O=[N+]([O-])c1ccc2[nH]ncc2c1`, the “activity change, negative = cytotoxic” value is -0.154%. On to `CCCCCCCCCCO[C@@H]1O[C@H](CO)[C@@H](O)[C@H](O)[C@H]1O`, for which the “activity change, negative = cytotoxic” value was -4.54%. Take `CCCCCCCCCCCCCCCCCCOS(=O)(=O)O`: the “activity change, negative = cytotoxic” value was -0.155%. As to `CN(C)c1ccc(/C=C/c2ccc([N+](=O)[O-])cc2)cc1`, the activity change, negative = cytotoxic was -4.75% [at 6.97 µM]. Consider `C[N+]1(C)CCC(OC(=O)C(O)(c2ccccc2)C2CCCC2)C1` (stereo not drawn), for which the “activity change, negative = cytotoxic” value was 3.49% [at 35.3 µM]. Take `CCO[Si](CCCCl)(OCC)OCC`: the “activity change, negative = cytotoxic” value was 1.62%.

For the molecule `Nc1ncn([C@H]2C[C@H](O)[C@@H](CO)O2)c(=O)n1`, the “activity change, negative = cytotoxic” value is 0.0076% [at 35.3 µM]. As to `O=C1OC(=O)C2C3C=CC(C3)C12` (stereo not drawn), the “activity change, negative = cytotoxic” value is 0.335%. Consider `CCCCCCCCO[C@@H]1O[C@H](CO)[C@@H](O)[C@H](O)[C@H]1O`, for which the “activity change, negative = cytotoxic” value was 2.83%. With `C/C(=C(\CCOP(=O)(O)O)SC(=O)c1ccccc1)N(C=O)Cc1cnc(C)nc1N`, the activity change, negative = cytotoxic is 2.64% [at 6.97 µM].

Consider `CCCCOC(=O)CCCCCCCC(=O)OCCCC`, for which the “activity change, negative = cytotoxic” value is 2.03%. On the same count and under the same terms, the same measure for `CN1C[C@H]2c3ccccc3Oc3ccc(Cl)cc3[C@@H]2C1`: -15.1% [at 35.3 µM]; for `O=C(O)c1ccccc1Cl`: 0.845%; for `Cc1cc(N)c2cc(NC(=O)Nc3ccc4nc(C)cc(N)c4c3)ccc2n1`: -3.98% [at 35.3 µM].

On to `O=C1CCC(=O)O1`, for which the “activity change, negative = cytotoxic” value is 1.94%. The same measure, in the same setting: in the case of `O=C(NCCO[N+](=O)[O-])c1cccnc1` it was 1.58% [at 35.3 µM]; in that of `CCN(CC)CCOC(=O)C(Cc1cccc2ccccc12)CC1CCCO1` (stereo not drawn), 1.36% [at 35.3 µM].

Turning to `C[C@H](CCC(=O)O)[C@H]1CC[C@H]2[C@@H]3CC[C@@H]4C[C@H](O)CC[C@]4(C)[C@H]3C[C@H](O)[C@]12C`, the “activity change, negative = cytotoxic” value was 2.59%. With `CCc1cc(C2=C(C(=O)O)N(c3ccccc3C(F)(F)F)S(=O)(=O)c3ccccc32)cc2c1OCO2`, the “activity change, negative = cytotoxic” value is 0.339%.

The next assay is described as follows: A CellTox Green Cytotoxicity Assay to monitor cytotoxicity in HepG2 cells - 24 hour (AID 1224878). Further: nearly all actives have a fitted effect of over 45% in size. Conditions: CellTox Green fluorescence; series mostly up to 76.8 µM; cytotoxicity: at the top concentration. Summed up: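 Real-time cytotoxicity: fluorescence of a cell-impermeant cyanine dye binding DNA of dead HepG2 cells, measured repeatedly (0–40 h) during compound exposure at 37 C. Cells seeded 600/well with reagent, dosed after 5 h.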
On to `CN(Cc1ccc(C(C)(C)C)cc1)Cc1cccc2ccccc12`, for which the “cytotoxicity” value was 17.8% [at 35.3 µM]. As to `COc1ccc(-c2nc3ccc(C4=NNC(=O)CC4C)cc3[nH]2)cc1` (stereo not drawn), the “cytotoxicity” value was 10% [at 35.3 µM]. As to `CN1CCC(=C2c3ccccc3Sc3ccccc32)CC1`, the Potency is 23.9 µM (active). Turning to `CCCCC(=O)OCC(=O)[C@H]1[C@H](C)C[C@H]2[C@@H]3C[C@H](F)C4=CC(=O)C=C[C@]4(C)[C@@]3(F)[C@@H](O)C[C@@]21C`, the “cytotoxicity” value is 1.65% [at 35.3 µM].

With `Clc1ccc2c(c1)CCc1cccnc1C2=C1CCNCC1`, the Potency is 23.9 µM (active).

As to `CCn1cc(C(=O)O)c(=O)c2cnc(N3CCNCC3)nc21`, the “cytotoxicity” value was 6.98% [at 35.3 µM]. In the case of `CCOc1ccc(N=Nc2ccc(/C=C/c3ccc(N=Nc4ccc(OCC)cc4)cc3S(=O)(=O)O)c(S(=O)(=O)O)c2)cc1`, the “cytotoxicity” value was -41.2%. Consider `NS(=O)(=O)c1ccc(N2CCCCS2(=O)=O)cc1`, for which the “cytotoxicity” value is 0.0067% [at 35.3 µM].

`CCCCCCCC/C=C\CCCCCCCC(=O)OCC`: the “cytotoxicity” value is -0.079%. Same read-out and setting: the same measure for `Nc1cc(C(=O)O)c(O)c(S(=O)(=O)O)c1`: -1.77%; for `C/C=C/C(=O)CC`: 1.31% [at 15.8 µM]. Take `CCN(CC)CCNC(=O)c1cc(Br)c(N)cc1OC`: the “cytotoxicity” value is 3.75% [at 35.3 µM]. In the case of `O=C(O)C(S)C(S)C(=O)O` (stereo not drawn), the “cytotoxicity” value was -17.8% [at 35.3 µM].

As to `O=[N+]([O-])c1ccc2[nH]ncc2c1`, the “cytotoxicity” value is -13.5%. Still for that read-out and setting: the same measure for `CCCCCCCCCCO[C@@H]1O[C@H](CO)[C@@H](O)[C@H](O)[C@H]1O`: 22.6%; for `CN(C)c1ccc(/C=C/c2ccc([N+](=O)[O-])cc2)cc1`: 17.5% [at 6.97 µM]. With `C[N+]1(C)CCC(OC(=O)C(O)(c2ccccc2)C2CCCC2)C1` (stereo not drawn), the “cytotoxicity” value was 17.7% [at 35.3 µM]. In the case of `CCO[Si](CCCCl)(OCC)OCC`, the “cytotoxicity” value is 0.187%.

Take `Nc1ncn([C@H]2C[C@H](O)[C@@H](CO)O2)c(=O)n1`: the “cytotoxicity” value is 2.79% [at 35.3 µM]. As for `O=C1OC(=O)C2C3C=CC(C3)C12` (stereo not drawn), the “cytotoxicity” value was -10.9%. With `CCCCCCCCO[C@@H]1O[C@H](CO)[C@@H](O)[C@H](O)[C@H]1O`, the “cytotoxicity” value was 3.66%. As to `C/C(=C(\CCOP(=O)(O)O)SC(=O)c1ccccc1)N(C=O)Cc1cnc(C)nc1N`, the cytotoxicity was -0.377% [at 6.97 µM]. As for `CCN(CC)CCOC(=O)C(c1ccccc1)C1CCCCC1` (stereo not drawn), the Potency was 23.9 µM (active). As to `CCCCOC(=O)CCCCCCCC(=O)OCCCC`, the “cytotoxicity” value was -0.0509%. In the case of `O=C(O)c1ccccc1Cl`, the “cytotoxicity” value is -6.08%.

Consider `Cc1cc(N)c2cc(NC(=O)Nc3ccc4nc(C)cc(N)c4c3)ccc2n1`, for which the “cytotoxicity” value is -48.1% [at 35.3 µM]. Turning to `O=C1CCC(=O)O1`, the “cytotoxicity” value is -8.65%. On to `O=C(NCCO[N+](=O)[O-])c1cccnc1`, for which the “cytotoxicity” value is -16.1% [at 35.3 µM]. Same read-out and setting: the same measure for `CCN(CC)CCOC(=O)C(Cc1cccc2ccccc12)CC1CCCO1` (stereo not drawn): 28.6% [at 35.3 µM]; for `C[C@H](CCC(=O)O)[C@H]1CC[C@H]2[C@@H]3CC[C@@H]4C[C@H](O)CC[C@]4(C)[C@H]3C[C@H](O)[C@]12C`: 20.6%; for `CCc1cc(C2=C(C(=O)O)N(c3ccccc3C(F)(F)F)S(=O)(=O)c3ccccc32)cc2c1OCO2`: 7.48%.
